# In the supplement of paper PMC6411743:
# ± gives the standard deviation of the averaged measurements. Of roughly 6,200 targets only a part is listed; those with the largest changes were picked by preference.
# Compound: Nc1ncnc2c1ncn2[C@@H]1O[C@H](COP(=O)(O)OP(=O)(O)NP(=O)(O)O)[C@@H](O)[C@H]1O [adenylyl imidodiphosphate]
# Assay: NP40-soluble protein abundance relative to vehicle (solubility fold change) (ratio); higher = more soluble protein in presence of AMP-PNP
# In short: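 Crude Jurkat lysate, prepared by Dounce homogenisation, was exposed to eight concentrations from 0.1 to 10 mM for 10 min at room temperature and then 3 min at 37 °C. Solubilisation used 0.8% NP40 with benzonase for 60 min at 4 °C, followed by ultracentrifugation and TMT labelling of the supernatant for LC-MS/MS. After vsn normalisation of intensities, each value is the fold change against the detergent-processed vehicle within each replicate, across three independent experiments.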
# Chain of UniProt Q9NPG3 (Q9NPG3 whole entry): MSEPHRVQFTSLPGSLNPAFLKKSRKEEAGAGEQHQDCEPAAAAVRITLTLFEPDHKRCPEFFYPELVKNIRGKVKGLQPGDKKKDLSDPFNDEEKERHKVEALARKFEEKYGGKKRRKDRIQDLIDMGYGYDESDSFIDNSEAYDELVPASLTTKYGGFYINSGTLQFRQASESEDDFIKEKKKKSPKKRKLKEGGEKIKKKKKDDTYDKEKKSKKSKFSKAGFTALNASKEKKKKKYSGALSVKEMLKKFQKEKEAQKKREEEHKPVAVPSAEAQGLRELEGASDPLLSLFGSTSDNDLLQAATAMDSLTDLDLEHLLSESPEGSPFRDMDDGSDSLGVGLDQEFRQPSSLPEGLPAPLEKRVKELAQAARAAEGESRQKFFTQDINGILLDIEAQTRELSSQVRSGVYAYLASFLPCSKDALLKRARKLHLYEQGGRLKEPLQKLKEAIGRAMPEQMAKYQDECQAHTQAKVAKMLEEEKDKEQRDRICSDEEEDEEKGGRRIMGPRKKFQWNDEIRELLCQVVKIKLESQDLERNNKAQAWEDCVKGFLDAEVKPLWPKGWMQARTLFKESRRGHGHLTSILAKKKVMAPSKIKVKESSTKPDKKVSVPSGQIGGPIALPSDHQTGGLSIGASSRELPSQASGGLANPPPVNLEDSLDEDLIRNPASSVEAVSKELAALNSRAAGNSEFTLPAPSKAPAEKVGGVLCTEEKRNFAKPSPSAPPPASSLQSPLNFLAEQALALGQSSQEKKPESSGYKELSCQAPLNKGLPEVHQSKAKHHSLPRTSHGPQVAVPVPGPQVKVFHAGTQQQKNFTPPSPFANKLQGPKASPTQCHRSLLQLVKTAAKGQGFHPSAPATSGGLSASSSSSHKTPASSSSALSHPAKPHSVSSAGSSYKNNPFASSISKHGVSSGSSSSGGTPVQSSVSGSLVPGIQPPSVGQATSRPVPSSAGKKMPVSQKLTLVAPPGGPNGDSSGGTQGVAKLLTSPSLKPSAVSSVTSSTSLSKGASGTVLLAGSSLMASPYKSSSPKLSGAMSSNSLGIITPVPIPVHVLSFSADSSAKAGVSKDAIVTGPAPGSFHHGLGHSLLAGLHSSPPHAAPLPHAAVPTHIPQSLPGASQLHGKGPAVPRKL
# Chain of UniProt Q99523 (Q99523 whole entry): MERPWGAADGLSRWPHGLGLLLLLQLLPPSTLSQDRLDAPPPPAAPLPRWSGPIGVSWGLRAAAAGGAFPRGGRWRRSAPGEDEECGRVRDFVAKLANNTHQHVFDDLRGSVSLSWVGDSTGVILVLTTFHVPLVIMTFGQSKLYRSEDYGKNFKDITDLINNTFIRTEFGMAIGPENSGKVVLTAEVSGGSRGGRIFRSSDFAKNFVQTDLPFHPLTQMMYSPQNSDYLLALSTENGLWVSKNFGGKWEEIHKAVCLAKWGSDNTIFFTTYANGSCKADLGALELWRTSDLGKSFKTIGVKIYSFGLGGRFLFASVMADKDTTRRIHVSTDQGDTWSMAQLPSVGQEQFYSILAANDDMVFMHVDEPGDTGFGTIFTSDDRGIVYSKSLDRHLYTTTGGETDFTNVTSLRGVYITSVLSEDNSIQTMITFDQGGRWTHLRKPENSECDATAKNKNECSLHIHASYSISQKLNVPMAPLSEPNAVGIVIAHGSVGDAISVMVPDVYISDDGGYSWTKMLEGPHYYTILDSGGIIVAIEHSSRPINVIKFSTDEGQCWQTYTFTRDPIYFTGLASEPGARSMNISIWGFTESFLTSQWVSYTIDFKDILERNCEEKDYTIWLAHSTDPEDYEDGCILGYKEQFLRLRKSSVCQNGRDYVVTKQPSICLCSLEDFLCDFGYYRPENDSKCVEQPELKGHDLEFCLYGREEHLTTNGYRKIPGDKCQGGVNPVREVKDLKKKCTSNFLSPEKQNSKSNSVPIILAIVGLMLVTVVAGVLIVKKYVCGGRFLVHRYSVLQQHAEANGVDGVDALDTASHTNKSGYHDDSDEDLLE
# Chain of UniProt Q9H6F5 (Q9H6F5 whole entry): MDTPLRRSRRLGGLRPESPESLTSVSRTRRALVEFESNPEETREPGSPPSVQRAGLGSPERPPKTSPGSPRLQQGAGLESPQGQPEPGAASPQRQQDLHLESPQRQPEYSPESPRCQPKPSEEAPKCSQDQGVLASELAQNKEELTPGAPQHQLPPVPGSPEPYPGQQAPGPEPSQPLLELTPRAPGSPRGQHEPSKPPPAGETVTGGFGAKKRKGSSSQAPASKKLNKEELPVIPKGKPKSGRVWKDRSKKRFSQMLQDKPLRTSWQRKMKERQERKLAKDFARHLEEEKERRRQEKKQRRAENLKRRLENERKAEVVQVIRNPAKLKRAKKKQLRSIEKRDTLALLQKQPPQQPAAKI
# Chain of UniProt Q9BU76 (Q9BU76 whole entry): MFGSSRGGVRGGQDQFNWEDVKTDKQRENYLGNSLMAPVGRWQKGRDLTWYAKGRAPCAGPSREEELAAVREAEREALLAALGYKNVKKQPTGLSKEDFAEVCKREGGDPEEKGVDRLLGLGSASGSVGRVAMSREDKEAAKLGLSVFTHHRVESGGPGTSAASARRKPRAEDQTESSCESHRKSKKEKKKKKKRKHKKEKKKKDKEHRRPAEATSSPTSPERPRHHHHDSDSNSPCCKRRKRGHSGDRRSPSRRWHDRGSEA
# Chain of UniProt Q96K49 (Q96K49 whole entry): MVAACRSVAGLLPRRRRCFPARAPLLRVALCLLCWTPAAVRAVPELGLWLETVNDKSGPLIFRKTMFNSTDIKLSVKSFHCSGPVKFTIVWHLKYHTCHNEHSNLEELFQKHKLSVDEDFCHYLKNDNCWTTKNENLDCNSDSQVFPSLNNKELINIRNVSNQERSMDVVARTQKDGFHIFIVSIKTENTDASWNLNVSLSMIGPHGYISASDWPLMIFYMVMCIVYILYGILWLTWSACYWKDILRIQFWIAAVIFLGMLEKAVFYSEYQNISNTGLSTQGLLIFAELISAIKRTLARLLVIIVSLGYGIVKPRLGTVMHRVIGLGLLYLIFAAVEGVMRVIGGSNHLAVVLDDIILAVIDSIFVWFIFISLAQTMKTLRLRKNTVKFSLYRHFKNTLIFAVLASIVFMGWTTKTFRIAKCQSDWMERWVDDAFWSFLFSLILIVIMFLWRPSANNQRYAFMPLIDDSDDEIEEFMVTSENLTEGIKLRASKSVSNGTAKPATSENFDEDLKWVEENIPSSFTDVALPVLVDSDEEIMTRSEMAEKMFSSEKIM
# Chain of UniProt Q9NYF8 (Q9NYF8 whole entry, one chain of several): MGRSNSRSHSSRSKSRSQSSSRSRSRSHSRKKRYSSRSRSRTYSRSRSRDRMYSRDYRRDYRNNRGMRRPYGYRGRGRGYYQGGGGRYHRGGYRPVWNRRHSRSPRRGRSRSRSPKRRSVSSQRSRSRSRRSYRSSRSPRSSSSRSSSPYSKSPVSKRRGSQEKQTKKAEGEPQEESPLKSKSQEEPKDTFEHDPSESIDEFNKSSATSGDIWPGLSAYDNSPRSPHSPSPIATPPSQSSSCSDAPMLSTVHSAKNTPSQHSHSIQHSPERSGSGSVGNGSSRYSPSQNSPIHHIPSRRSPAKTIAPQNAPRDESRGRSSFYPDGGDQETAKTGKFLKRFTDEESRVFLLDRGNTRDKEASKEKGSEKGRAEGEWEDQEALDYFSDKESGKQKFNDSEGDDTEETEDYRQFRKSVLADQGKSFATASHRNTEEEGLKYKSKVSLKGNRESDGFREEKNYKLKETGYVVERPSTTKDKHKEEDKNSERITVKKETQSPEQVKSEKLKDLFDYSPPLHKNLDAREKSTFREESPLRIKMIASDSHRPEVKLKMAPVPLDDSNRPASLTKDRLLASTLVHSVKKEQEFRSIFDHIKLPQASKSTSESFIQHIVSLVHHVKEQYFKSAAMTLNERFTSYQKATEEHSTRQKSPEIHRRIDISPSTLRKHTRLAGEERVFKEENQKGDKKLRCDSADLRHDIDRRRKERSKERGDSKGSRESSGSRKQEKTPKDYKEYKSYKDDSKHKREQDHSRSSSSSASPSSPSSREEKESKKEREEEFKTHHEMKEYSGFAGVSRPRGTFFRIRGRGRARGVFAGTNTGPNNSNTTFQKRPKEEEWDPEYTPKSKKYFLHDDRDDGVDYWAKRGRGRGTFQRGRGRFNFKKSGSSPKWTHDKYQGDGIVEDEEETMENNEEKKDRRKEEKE
# Chain of UniProt Q99460 (Q99460 whole entry): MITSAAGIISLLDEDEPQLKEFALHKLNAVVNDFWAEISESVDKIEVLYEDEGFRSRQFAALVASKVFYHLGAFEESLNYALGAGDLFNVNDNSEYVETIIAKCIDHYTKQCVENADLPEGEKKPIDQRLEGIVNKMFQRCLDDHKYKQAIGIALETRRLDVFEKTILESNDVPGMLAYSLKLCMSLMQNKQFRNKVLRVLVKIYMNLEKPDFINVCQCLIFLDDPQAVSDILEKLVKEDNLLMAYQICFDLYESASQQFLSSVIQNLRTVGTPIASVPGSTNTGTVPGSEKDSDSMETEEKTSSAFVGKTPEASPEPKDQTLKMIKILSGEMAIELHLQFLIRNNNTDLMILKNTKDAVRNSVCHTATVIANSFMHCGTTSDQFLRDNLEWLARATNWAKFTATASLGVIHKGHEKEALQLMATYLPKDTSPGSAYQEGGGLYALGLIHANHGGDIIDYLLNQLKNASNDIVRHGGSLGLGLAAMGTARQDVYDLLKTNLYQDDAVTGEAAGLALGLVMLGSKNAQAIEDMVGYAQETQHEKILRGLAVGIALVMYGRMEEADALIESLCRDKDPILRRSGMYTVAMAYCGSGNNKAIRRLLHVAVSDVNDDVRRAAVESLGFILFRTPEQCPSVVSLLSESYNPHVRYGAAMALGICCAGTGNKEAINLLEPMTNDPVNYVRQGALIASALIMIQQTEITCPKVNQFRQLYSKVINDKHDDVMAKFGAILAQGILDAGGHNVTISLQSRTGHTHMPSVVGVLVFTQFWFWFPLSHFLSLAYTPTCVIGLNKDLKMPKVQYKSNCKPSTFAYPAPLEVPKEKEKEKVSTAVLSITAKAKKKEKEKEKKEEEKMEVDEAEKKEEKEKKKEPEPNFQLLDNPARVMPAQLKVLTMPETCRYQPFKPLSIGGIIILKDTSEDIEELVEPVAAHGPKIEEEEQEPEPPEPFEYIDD
Target,NP40-soluble protein abundance (concentration: 1mM),NP40-soluble protein abundance (concentration: 2mM),NP40-soluble protein abundance (concentration: 4mM),NP40-soluble protein abundance (concentration: 6mM),NP40-soluble protein abundance (concentration: 8mM),NP40-soluble protein abundance (concentration: 10mM)
SORT1 (UniProt Q99523),0.99 ± 0.034,1.05 ± 0.089,0.995 ± 0.063,1.03 ± 0.055,1.03 ± 0.036,1.03 ± 0.047
UniProt Q9H2H8|B8ZZ77|Q9H2H8-2,1.04 ± 0.038,1.04 ± 0.032,1.04 ± 0.017,0.998 ± 0.031,1.02 ± 0.018,1.03 ± 0.038
UniProt Q9Y520|Q9Y520-5|Q9Y520-7|E7EPN9|Q9Y520-4,1.1 ± 0.013,1.2 ± 0.092,1.2 ± 0.05,1.25 ± 0.12,1.29 ± 0.14,1.41 ± 0.17
UniProt Q9BU76|Q9BU76-4,1.03 ± 0.04,1.04 ± 0.052,1 ± 0.067,1.01 ± 0.035,0.99 ± 0.031,0.989 ± 0.038
UniProt Q9UIG0|Q9UIG0-2,1.04 ± 0.048,1.08 ± 0.055,1.11 ± 0.046,1.23 ± 0.074,1.3 ± 0.11,1.45 ± 0.16
UniProt Q9H6A9|Q9H6A9-2,1.01 ± 0.016,1.02 ± 0.027,0.98826 ± 0.00019,0.989 ± 0.028,0.9847 ± 0.0089,0.9795 ± 0.0059
GDE1 (UniProt Q9NZC3),1.01 ± 0.043,1.02 ± 0.034,1.01 ± 0.03,1.01 ± 0.08,0.995 ± 0.05,1.01 ± 0.06
UniProt Q99828|Q99828-2,1.001 ± 0.0091,0.977 ± 0.03,0.993 ± 0.035,0.9794 ± 0.0058,0.949 ± 0.036,0.95 ± 0.025
PSMB7 (UniProt Q99436),0.946 ± 0.04,0.909 ± 0.061,0.906 ± 0.057,0.928 ± 0.086,0.918 ± 0.081,0.9 ± 0.13
DIDO1 (UniProt Q9BTC0),1.1 ± 0.035,1.18 ± 0.093,1.23 ± 0.043,1.28 ± 0.12,1.27 ± 0.12,1.36 ± 0.12
RTN4 (UniProt Q9NQC3),1.05 ± 0.014,1.07 ± 0.057,1.04 ± 0.028,1.02 ± 0.014,1.01 ± 0.032,1.03 ± 0.065
UniProt Q9UKT4|Q9UKT4-2,0.995 ± 0.029,1.03 ± 0.031,1.03 ± 0.072,1 ± 0.061,1.02 ± 0.092,1.02 ± 0.11
UniProt Q9HC36,1.05 ± 0.047,1.1 ± 0.088,1.23 ± 0.12,1.37 ± 0.18,1.51 ± 0.22,1.6 ± 0.28
CCDC124 (UniProt Q96CT7),1.13 ± 0.037,1.29 ± 0.15,1.35 ± 0.058,1.58 ± 0.12,1.86 ± 0.17,2.16 ± 0.25
UniProt Q9Y4E8|Q9Y4E8-3,0.967 ± 0.013,0.963 ± 0.032,1.02 ± 0.041,1 ± 0.048,0.993 ± 0.065,1.01 ± 0.027
NANS (UniProt Q9NR45),0.981 ± 0.015,0.932 ± 0.043,0.939 ± 0.011,0.954 ± 0.015,0.948 ± 0.036,0.918 ± 0.027
UniProt Q96L91|Q96L91-2|Q96L91-3|Q96L91-5,1.03 ± 0.036,1.09 ± 0.038,1.05 ± 0.028,1.05 ± 0.061,1.03 ± 0.057,1.1 ± 0.084
UniProt Q9NUY8|Q9NUY8-2,0.961 ± 0.0094,0.999 ± 0.026,0.986 ± 0.014,1 ± 0.035,0.991 ± 0.027,1.01 ± 0.031
UniProt Q96K49|Q96K49-2,0.99 ± 0.013,1.01 ± 0.027,0.984 ± 0.026,0.9718 ± 0.005,0.9653 ± 0.0019,0.9716 ± 0.0066
UniProt Q9UL63|C9J7E8|Q9UL63-2,0.984 ± 0.065,0.968 ± 0.061,0.994 ± 0.041,0.937 ± 0.085,0.934 ± 0.092,0.922 ± 0.12
UniProt Q9NYU2|Q9NYU2-2,0.9826 ± 0.0098,0.9 ± 0.12,0.955 ± 0.034,0.917 ± 0.031,0.936 ± 0.04,0.895 ± 0.036
C16orf70 (UniProt Q9BSU1),1.01 ± 0.056,0.978 ± 0.029,0.982 ± 0.042,1.01 ± 0.018,1.02 ± 0.02,1.05 ± 0.02
UniProt Q9NVI7-2,1.08 ± 0.075,1.05 ± 0.073,1.14 ± 0.18,1.29 ± 0.18,1.38 ± 0.24,1.44 ± 0.32
PSMD1 (UniProt Q99460),0.902 ± 0.044,0.887 ± 0.06,0.851 ± 0.094,0.863 ± 0.11,0.848 ± 0.098,0.847 ± 0.13

Target,NP40-soluble protein abundance (concentration: 1mM),NP40-soluble protein abundance (concentration: 2mM),NP40-soluble protein abundance (concentration: 4mM),NP40-soluble protein abundance (concentration: 6mM),NP40-soluble protein abundance (concentration: 8mM),NP40-soluble protein abundance (concentration: 10mM)
CHMP6 (UniProt Q96FZ7),1.03 ± 0.028,1.05 ± 0.022,1.03 ± 0.038,1.01 ± 0.03,1.02 ± 0.032,0.964 ± 0.033
UniProt Q9NYF8|Q9NYF8-2|Q9NYF8-3|E9PK91,1.1 ± 0.018,1.19 ± 0.08,1.19 ± 0.033,1.29 ± 0.1,1.31 ± 0.11,1.43 ± 0.12
UniProt Q9UPT9|Q9UPT9-2,0.953 ± 0.022,0.953 ± 0.035,0.96 ± 0.025,0.922 ± 0.027,0.936 ± 0.021,0.922 ± 0.02
UniProt Q9BPZ3|D6R9Y1,0.981 ± 0.02,1.01 ± 0.044,0.945 ± 0.028,0.966 ± 0.051,0.929 ± 0.014,0.9085 ± 0.0067
UniProt Q9UM21,1.02 ± 0.058,0.987 ± 0.034,0.981 ± 0.023,1 ± 0.071,1 ± 0.043,0.991 ± 0.023
UTP11 (UniProt Q9Y3A2),1.02 ± 0.026,1.04 ± 0.037,1.03 ± 0.025,1.05 ± 0.026,1.05 ± 0.018,1.08 ± 0.018
UniProt Q9NXR1|Q9NXR1-2|X5DR54,0.994 ± 0.029,1.07 ± 0.041,1.01 ± 0.025,0.978 ± 0.019,0.985 ± 0.026,0.9852 ± 0.0096
UniProt Q9UBK8|Q9UBK8-2,0.928 ± 0.02,0.881 ± 0.038,0.916 ± 0.041,0.971 ± 0.031,0.94 ± 0.051,0.964 ± 0.049
UniProt Q9NPG3|Q9NPG3-2,1.01 ± 0.013,1.05 ± 0.037,1.07 ± 0.021,1.06 ± 0.034,1.06 ± 0.022,1.09 ± 0.067
CCDC86 (UniProt Q9H6F5),1.12 ± 0.025,1.17 ± 0.096,1.2 ± 0.017,1.25 ± 0.05,1.31 ± 0.084,1.4 ± 0.13
UniProt Q9UMZ2|Q9UMZ2-5|Q9UMZ2-9,1.02 ± 0.035,1.05 ± 0.064,1.03 ± 0.031,0.978 ± 0.035,0.955 ± 0.021,0.981 ± 0.037
SUPT16H (UniProt Q9Y5B9),1.03 ± 0.016,1.01 ± 0.023,1.1 ± 0.049,1.24 ± 0.053,1.33 ± 0.055,1.46 ± 0.12
RNF114 (UniProt Q9Y508),1.034 ± 0.0076,0.993 ± 0.021,1.03 ± 0.019,1.024 ± 0.0039,1.04 ± 0.018,1 ± 0.013
CISD1 (UniProt Q9NZ45),1 ± 0.047,1.04 ± 0.046,1 ± 0.04,0.992 ± 0.039,1.02 ± 0.0018,0.968 ± 0.051
LSG1 (UniProt Q9H089),0.993 ± 0.019,0.975 ± 0.033,0.987 ± 0.017,0.926 ± 0.03,0.927 ± 0.034,0.924 ± 0.013
MECR (UniProt Q9BV79),1.04 ± 0.021,1.21 ± 0.051,1.07 ± 0.011,1.04 ± 0.024,1.048 ± 0.0045,1.05 ± 0.03
ANKRA2 (UniProt Q9H9E1),0.912 ± 0.057,0.91 ± 0.023,0.911 ± 0.025,0.97 ± 0.087,0.99 ± 0.058,0.963 ± 0.05
XPO7 (UniProt Q9UIA9),0.973 ± 0.036,0.932 ± 0.035,0.96 ± 0.019,0.958 ± 0.037,0.966 ± 0.015,0.939 ± 0.03
UniProt Q9ULV4|Q9ULV4-2|Q9ULV4-3,1.07 ± 0.04,1.11 ± 0.056,1.12 ± 0.026,1.26 ± 0.015,1.33 ± 0.018,1.39 ± 0.037
WDR12 (UniProt Q9GZL7),0.997 ± 0.017,0.928 ± 0.082,0.979 ± 0.011,1 ± 0.028,0.999 ± 0.016,0.94 ± 0.033
HECA (UniProt Q9UBI9),0.969 ± 0.029,1 ± 0.017,1.02 ± 0.049,1.034 ± 0.0078,1.06 ± 0.046,1.04 ± 0.024
UniProt Q9P0J0|Q9P0J0-2,0.912 ± 0.015,0.851 ± 0.095,0.89 ± 0.021,0.856 ± 0.017,0.877 ± 0.037,0.792 ± 0.047
RAB23 (UniProt Q9ULC3),0.9714 ± 0.0024,0.9596 ± 0.0092,0.974 ± 0.029,1.01 ± 0.029,1.03 ± 0.044,1 ± 0.018
SMARCD1 (UniProt Q96GM5),1.01 ± 0.085,0.97 ± 0.12,1.03 ± 0.11,1.01 ± 0.12,1.03 ± 0.12,1.01 ± 0.12
